Data as given in the supplement of paper PMC11001985.

Chain of UniProt O14737 (O14737 whole entry): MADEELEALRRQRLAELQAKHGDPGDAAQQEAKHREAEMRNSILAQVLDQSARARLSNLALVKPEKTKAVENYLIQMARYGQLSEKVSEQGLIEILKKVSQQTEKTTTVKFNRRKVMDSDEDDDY
Chain of UniProt P61981 (P61981 whole entry): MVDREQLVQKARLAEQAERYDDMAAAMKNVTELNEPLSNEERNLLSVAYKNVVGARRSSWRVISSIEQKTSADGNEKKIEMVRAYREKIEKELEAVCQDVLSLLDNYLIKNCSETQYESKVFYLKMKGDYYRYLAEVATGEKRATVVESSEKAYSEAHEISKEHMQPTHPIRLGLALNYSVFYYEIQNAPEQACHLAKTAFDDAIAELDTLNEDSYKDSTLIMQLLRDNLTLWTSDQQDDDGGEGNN
Chain of UniProt P05141 (P05141 whole entry): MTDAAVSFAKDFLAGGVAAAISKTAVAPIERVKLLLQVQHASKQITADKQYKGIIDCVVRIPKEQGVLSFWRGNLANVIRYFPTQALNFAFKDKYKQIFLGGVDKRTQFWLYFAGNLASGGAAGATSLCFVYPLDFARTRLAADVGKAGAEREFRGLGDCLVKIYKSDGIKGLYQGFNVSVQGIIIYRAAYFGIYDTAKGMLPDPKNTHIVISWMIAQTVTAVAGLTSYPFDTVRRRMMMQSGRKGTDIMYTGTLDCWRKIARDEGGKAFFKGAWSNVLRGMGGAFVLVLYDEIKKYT
Chain of UniProt P23229 (P23229 whole entry): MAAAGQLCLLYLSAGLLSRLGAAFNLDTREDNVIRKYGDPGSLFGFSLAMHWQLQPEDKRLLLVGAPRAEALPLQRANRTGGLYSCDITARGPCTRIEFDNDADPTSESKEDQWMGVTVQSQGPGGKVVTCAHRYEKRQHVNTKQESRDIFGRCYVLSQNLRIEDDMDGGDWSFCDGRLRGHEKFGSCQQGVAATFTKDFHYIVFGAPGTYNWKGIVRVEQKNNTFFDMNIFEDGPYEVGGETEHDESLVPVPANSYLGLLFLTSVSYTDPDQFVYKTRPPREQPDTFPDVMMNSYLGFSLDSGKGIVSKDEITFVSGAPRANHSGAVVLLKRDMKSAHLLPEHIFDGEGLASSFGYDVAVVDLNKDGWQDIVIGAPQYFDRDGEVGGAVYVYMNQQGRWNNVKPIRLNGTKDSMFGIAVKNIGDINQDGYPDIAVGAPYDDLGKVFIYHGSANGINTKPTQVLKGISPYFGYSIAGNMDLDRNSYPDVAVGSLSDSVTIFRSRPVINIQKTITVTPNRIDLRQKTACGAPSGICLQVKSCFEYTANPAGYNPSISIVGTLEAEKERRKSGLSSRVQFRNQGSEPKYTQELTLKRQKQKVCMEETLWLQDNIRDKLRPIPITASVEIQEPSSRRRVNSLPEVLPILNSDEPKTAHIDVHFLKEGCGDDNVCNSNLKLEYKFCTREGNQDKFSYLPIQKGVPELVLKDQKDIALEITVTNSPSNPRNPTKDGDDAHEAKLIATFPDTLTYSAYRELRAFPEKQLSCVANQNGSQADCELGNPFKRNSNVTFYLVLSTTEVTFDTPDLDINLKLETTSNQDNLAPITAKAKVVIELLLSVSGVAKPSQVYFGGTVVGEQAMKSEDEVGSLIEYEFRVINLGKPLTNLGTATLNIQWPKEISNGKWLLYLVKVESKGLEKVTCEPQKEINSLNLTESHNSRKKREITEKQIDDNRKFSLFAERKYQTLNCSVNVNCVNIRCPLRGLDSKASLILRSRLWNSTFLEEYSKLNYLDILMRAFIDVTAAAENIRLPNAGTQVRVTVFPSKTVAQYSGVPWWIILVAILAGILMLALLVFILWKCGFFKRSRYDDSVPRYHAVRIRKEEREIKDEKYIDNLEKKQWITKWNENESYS
Chain of UniProt Q9UJS0 (Q9UJS0 whole entry): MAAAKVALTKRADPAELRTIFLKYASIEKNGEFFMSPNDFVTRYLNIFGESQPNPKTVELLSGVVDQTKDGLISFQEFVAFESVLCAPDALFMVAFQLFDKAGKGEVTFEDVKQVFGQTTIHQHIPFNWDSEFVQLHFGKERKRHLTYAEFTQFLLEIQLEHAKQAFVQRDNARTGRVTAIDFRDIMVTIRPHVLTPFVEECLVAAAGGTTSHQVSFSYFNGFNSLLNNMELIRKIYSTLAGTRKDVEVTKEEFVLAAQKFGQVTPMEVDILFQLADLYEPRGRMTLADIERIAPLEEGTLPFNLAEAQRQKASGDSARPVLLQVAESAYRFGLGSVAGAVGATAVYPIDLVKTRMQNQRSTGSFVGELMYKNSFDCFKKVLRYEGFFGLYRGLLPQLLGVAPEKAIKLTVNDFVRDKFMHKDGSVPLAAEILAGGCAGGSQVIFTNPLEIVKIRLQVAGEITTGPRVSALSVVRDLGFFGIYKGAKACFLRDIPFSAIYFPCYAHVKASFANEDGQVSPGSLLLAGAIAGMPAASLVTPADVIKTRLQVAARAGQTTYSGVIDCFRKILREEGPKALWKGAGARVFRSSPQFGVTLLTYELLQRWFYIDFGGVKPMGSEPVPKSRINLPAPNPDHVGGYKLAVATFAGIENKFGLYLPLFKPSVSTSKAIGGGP
Chain of UniProt Q86UP2 (Q86UP2 whole entry): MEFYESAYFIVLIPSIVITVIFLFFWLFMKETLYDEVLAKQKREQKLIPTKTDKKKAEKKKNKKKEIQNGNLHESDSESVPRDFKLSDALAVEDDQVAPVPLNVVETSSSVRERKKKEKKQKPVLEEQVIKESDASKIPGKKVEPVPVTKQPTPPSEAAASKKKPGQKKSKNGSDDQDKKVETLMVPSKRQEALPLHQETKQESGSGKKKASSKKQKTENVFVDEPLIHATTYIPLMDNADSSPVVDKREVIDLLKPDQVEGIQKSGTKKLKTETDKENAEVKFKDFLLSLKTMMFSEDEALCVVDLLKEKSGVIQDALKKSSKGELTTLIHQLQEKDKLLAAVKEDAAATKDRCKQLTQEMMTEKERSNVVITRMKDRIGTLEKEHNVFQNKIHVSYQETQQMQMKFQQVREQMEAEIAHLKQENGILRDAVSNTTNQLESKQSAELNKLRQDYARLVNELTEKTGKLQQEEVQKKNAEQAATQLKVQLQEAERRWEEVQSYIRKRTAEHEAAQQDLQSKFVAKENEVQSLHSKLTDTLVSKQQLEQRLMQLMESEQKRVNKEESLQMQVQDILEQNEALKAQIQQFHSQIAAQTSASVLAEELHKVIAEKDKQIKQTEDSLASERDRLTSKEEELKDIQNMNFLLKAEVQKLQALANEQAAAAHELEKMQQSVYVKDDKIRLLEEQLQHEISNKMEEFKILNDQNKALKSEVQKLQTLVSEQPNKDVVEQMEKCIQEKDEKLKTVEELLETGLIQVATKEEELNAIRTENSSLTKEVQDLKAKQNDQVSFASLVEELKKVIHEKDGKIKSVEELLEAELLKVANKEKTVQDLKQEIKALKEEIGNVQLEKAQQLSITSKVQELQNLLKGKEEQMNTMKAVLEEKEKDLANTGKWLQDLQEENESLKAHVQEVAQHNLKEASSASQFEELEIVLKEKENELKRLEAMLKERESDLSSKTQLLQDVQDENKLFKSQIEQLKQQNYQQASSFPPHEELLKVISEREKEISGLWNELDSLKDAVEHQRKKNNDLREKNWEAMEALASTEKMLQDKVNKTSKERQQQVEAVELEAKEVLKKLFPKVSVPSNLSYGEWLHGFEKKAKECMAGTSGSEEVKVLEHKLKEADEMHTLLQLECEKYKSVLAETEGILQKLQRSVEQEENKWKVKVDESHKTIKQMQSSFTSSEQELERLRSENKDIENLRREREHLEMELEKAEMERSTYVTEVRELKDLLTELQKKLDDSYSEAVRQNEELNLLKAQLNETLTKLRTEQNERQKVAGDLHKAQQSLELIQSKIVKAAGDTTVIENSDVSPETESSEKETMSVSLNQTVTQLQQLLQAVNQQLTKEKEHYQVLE
Chain of UniProt P04083 (P04083 whole entry): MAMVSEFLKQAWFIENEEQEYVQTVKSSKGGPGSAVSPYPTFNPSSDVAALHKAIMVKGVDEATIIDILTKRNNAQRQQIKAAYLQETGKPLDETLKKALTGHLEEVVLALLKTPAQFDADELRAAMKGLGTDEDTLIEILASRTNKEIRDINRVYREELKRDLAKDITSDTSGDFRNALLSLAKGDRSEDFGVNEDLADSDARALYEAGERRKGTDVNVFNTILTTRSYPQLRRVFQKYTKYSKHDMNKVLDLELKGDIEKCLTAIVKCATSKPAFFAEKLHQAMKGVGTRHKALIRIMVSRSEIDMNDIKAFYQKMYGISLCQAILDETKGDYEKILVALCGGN
Chain of UniProt Q9P0L0 (Q9P0L0 whole entry): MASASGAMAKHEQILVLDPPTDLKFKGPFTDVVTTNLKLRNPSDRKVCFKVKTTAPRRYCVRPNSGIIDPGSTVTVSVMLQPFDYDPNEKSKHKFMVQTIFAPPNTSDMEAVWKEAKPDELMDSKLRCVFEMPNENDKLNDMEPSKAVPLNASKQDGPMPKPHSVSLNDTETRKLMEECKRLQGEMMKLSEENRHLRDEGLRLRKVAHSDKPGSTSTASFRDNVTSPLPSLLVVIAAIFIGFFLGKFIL
Chain of UniProt P61769 (P61769 whole entry): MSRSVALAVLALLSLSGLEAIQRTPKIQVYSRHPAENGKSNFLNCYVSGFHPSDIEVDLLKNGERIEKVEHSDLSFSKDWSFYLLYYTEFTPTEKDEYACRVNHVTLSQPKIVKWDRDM
Chain of UniProt P09543 (P09543 whole entry): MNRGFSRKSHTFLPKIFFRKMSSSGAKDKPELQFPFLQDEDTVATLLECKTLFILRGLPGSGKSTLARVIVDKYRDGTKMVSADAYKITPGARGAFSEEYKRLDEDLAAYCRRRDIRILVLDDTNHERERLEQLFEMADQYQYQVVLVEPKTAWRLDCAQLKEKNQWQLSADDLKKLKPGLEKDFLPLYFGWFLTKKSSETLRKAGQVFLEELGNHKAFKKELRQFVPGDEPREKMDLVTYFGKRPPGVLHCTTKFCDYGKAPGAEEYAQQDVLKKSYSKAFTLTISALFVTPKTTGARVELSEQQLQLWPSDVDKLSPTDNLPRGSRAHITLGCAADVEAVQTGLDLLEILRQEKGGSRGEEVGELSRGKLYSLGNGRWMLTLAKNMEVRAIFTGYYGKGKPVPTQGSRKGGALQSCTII

What follows are targets tested with C#CCNC(=O)CCSSCCC(=O)NCCc1ccc(C=O)c(C=O)c1 (assay: lysine labeling ratio R10:1 (500 µM / 50 µM probe), SILAC-ABPP in living cells; higher = lower intrinsic lysine reactivity toward the probe, active = 2 or less). Conditions: HeLa; probe concentrations 500 vs 50 µM.
How it was run: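 Each lysine carries an R value: the filtered median of MS1 peptide ratios of high probe to low probe, with the median then taken over forward and reverse replicates. These came from living SILAC light and heavy HeLa cells in PBS at room temperature labelled with an alkyne-tagged, disulfide-linked lysine probe at 500 µM or 50 µM, in forward and reverse swaps. The lysates were mixed, clicked to biotin-azide, trypsin-digested, captured on neutravidin, released by DTT, alkylated and run by LC-MS/MS on a TIMS-TOF Pro. The highest value allowed is 20.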
UniProt Q92729 (lysine site: K388) was tested, and the “lysine labeling ratio R10:1” value was 3.11 (inactive). With “PDCD5 (lysine site: K33) (UniProt O14737)” the “lysine labeling ratio R10:1” value was 4.82 (inactive). For “SLC25A13 (lysine site: K235) (UniProt Q9UJS0)”, the “lysine labeling ratio R10:1” value was 2.23 (inactive). In the case of “ANXA1 (lysine site: K214) (UniProt P04083)”, the “lysine labeling ratio R10:1” value is reported as 6.33 (inactive). For “NUCB1 (lysine site: K205) (UniProt Q02818)”, the “lysine labeling ratio R10:1” value was 4.75 (inactive). For “CCT8 (lysine site: K20) (UniProt P50990)”, the “lysine labeling ratio R10:1” value was 2.11 (inactive). For “EPRS (lysine site: K360) (UniProt P07814)”, the “lysine labeling ratio R10:1” value was 1.77 (active). In the case of “MYH9 (lysine site: K202) (UniProt P35579)”, the “lysine labeling ratio R10:1” value is reported as 1.58 (active). For UniProt P59998 (lysine site: K44), the “lysine labeling ratio R10:1” value was 7.73 (inactive). With UniProt Q8WXI7 (lysine site: K13072) the “lysine labeling ratio R10:1” value was 11.1 (inactive). For GPI (lysine site: K89) (UniProt P06744), the “lysine labeling ratio R10:1” value was 1.12 (active). With “SLC25A5 (lysine site: K147) (UniProt P05141)” the “lysine labeling ratio R10:1” value was 4.57 (inactive). With “ITGA6 (lysine site: K511) (UniProt P23229)” the “lysine labeling ratio R10:1” value was 14.7 (inactive). UniProt P61981 (lysine site: K142) was tested, and the “lysine labeling ratio R10:1” value was 3.71 (inactive). With UniProt P62805 (lysine site: K78) the “lysine labeling ratio R10:1” value was 8.41 (inactive). For UniProt P26639 (lysine site: K712), the “lysine labeling ratio R10:1” value was 1.83 (active). For “KTN1 (lysine site: K559) (UniProt Q86UP2)”, the “lysine labeling ratio R10:1” value was 1.4 (active). For “VAPA (lysine site: K180) (UniProt Q9P0L0)”, the “lysine labeling ratio R10:1” value was 1.96 (active). For “RPL5 (lysine site: K242) (UniProt P46777)”, the “lysine labeling ratio R10:1” value was 5.69 (inactive). In the case of “ATAD3B (lysine site: K46) (UniProt Q5T9A4)”, the “lysine labeling ratio R10:1” value is reported as 3.54 (inactive). For “CNP (lysine site: K402) (UniProt P09543)”, the “lysine labeling ratio R10:1” value was 2.29 (inactive). With “B2M (lysine site: K114) (UniProt P61769)” the “lysine labeling ratio R10:1” value was 15.6 (inactive). In the case of UniProt Q15149 (lysine site: K2706), the “lysine labeling ratio R10:1” value is reported as 3.69 (inactive).
